{
  "source": "the GenesisPotency data set",
  "note": "Out of some 1,300 compounds screened, fewer than 10 were called active. Another 3% or so got no clear call; they are omitted. Calls come from the whole dose curve; as a rule, active = well fitted inhibition curve with a large enough effect; inconclusive = small, poorly fitted or top-dose-only effect; inactive = flat fitted curve, though single readings scatter. A selection follows.",
  "data": [
    {"tested_on": "T1, ", "T1 sequence (whole entry)": "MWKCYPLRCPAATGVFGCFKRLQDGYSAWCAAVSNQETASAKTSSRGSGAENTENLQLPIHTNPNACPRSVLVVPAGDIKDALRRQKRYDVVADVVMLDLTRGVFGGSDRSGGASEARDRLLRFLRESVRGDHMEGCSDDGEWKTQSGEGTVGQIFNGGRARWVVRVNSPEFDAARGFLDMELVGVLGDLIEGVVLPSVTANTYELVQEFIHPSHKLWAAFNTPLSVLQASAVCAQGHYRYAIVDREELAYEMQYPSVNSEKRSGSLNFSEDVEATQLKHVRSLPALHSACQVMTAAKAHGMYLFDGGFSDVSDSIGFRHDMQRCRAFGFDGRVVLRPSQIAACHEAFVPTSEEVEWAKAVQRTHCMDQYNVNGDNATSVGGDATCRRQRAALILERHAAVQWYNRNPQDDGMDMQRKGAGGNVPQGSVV", "assay": "qHTS of Trypanosoma Brucei Inhibitors: LOPAC Validation (AID 624147)", "values": [
      {"smiles": "N.N.[Cl][Pt][Cl]", "outcome": "active"}
    ]}
  ]
}
